HT1080-NT tox = kills 2HG-producing HT-1080-NT fibrosarcoma cells. HT-1080-NT fibrosarcoma viability, CellTiter-Glo ATP luminescence, 48 h. Potency, µM (highest dose often 46.1 µM), for inactives: top-dose activity, negative = less viability, hits mostly cytotoxic. hit rate 1.6% among 360,000. AID 686970;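 note: NT is the 2HG producing partner of a matched IDH1 knockdown line; potency is the fitted concentration of half-maximal effect; 0% = DMSO-treated cells and -100% = media-only wells without cells; nearly all actives have a fitted effect of over 55% in size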
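Viability of the 2HG-overproducing fibrosarcoma line after 48 hours of compound exposure at 37 degrees C was determined by luminescence with CellTiter-Glo, and concentration-effect curves were then fitted and categorized.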
IL-1B inflam inh = inflammasome signaling inhibition, IL-1 beta readout | activity change, % at 57.5 µM | hit rate 4.7% among 360,000 | THP-1 LPS/ATP IL-1B secretion, AlphaLISA, 16 h; stronger effect = lower value; in the data active = activity change below about -50%; inconclusive = mostly about -30% to -49%
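Secreted IL-1B measured by AlphaLISA bead assay after 16 h compound exposure of THP-1 cells; compounds (final up to 57.5 uM) added 1 h before LPS (250 ng/mL) and ATP (1.25 mM) stimulation; lower signal means less secretion.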
TDP1 cell noCPT = qHTS for Inhibitors of human tyrosyl-DNA phosphodiesterase 1 (TDP1): qHTS in cells in absence of CPT | Potency, µM (series often up to 46.2 µM), for inactives: top-dose activity change, negative = growth inhibition, most hits filed as inhibitors | AID 686978, 2013 | DT40 Tdp1-/- hTDP1 cells, no CPT, ATP luminescence, 48 h | hit rate 15% among 420,000; note: potency is the fitted concentration of half-maximal effect; nearly all actives have a fitted effect of over 55% in size
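Stably hTDP1-transfected Tdp1-null chicken DT40 cells were treated with library compounds minus camptothecin and grown for at least 48 hr at 37 °C, after which cellular ATP was quantified by luminescence.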
HT1080 IDH1KD tx = HT-1080 IDH1 knockdown cell toxicity (counter line) | hit rate 2% among 360,000 | Potency, µM (series often up to 46.1 µM), without a hit: at the top dose activity, negative = toxicity, most hits filed as cytotoxic | AID 686971 | HT-1080 IDH1 knockdown viability, ATP luminescence, 48 h;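 note: potency is the fitted concentration of half-maximal effect; 0% = DMSO wells and -100% = cell-free medium wells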
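After a 2 h attachment period, IDH1KD HT-1080 cells took pin-transferred compound for 48 h at 37 °C; ATP-based luminescence after 10 min room-temperature reagent incubation reported viability.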
TDP1 cell CPT = growth inhibition of DT40 Tdp1-/-;hTDP1 cells with camptothecin (screen for TDP1 inhibitors) | AID 686979 | hit rate 12% among 420,000 | Potency, µM (doses to about 46.2 µM), inactives show top-dose activity change, negative = growth inhibition, usual class: inhibitors | chicken DT40 Tdp1-/-;hTDP1 cells + 20 nM CPT, ATP luminescence, 48 h; note: potency is the fitted concentration of half-maximal effect; nearly all actives have a fitted effect of over 55% in size
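Chicken DT40 Tdp1-/- cells stably complemented with human TDP1 were seeded at 400 cells/well in medium containing 20 nM camptothecin, exposed to pin-transferred compounds, and grown at 37 °C for at least 48 hr. Viability was read as ATP luminescence.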
uPA generation = cell surface uPA generation inhibition. hit rate 0.31% among 330,000. Potency, µM (highest dose often 38.3 µM), inactives show at the highest dose activity change, negative = inhibition, actives largely listed as inhibitors. cell surface uPA generation assay, qHTS; active = well fitted inhibition curve with a large enough effect; inconclusive = small, poorly fitted or top-dose-only effect; inactive = no such curve, though single readings can be large or run the other way; tested in mouse RAW 264.7 cells; note: potency is the fitted concentration of half-maximal effect; nearly all actives have a fitted effect of over 55% in size
Starred values were filed as active, the others as inactive; ? = inconclusive; / = no result given; [ ] = remark or other dose. Only some compounds are listed: those with a hit (about 19% of all), similar ones and a draw of the others. Unless noted, calls come from the whole dose curve; as a rule, active = well fitted curve in the direction sought with a large enough effect; inconclusive = small, poorly fitted or top-dose-only effect, or another doubt; inactive = no such curve, though single readings can be large; an effect the other way counts as inactive or inconclusive. Unless noted, % is set by controls: 0 for no effect and ±100 for the full control effect.

SMILES | HT1080-NT tox | IL-1B inflam inh | TDP1 cell noCPT | HT1080 IDH1KD tx | TDP1 cell CPT | uPA generation
C[C@@H](C(=O)NCCc1c[nH]c2ccccc12)[C@@H]1C[C@@]1(C)[C@@H](NC(=O)OCc1ccccc1)c1ccccc1 | -5% | ? | 18µM* | -4% | 13µM* | 5%
CCc1nc2sc3ccccc3c(=O)c2c(=O)n1Cc1ccco1 | ? | -23 | -29% | 26µM* | ? | -11%
Fc1ccccc1SCc1nnc(-c2ccccc2Br)o1 | -3% | -18 | 26µM* | -3% | 5.8µM* | -4%
CC(=O)Nc1nc(SCC(=O)NCc2ccc(F)cc2)[nH]c(=O)c1NC(=O)c1cccs1 | -3% | -2 | 2% | -4% | -9% | -3%
O=C(NC1CCCC1)C(c1ccccc1)n1c(Cc2cc(F)cc(F)c2)nc2ccccc21 (configuration not stated) | ? | -5 | ? | ? | 18µM* | /
Cc1ccc2cc(CN(CC3CCCO3)C(=O)Nc3ccccc3F)c3nnnn3c2c1 (configuration not stated) | 13% | 6 | ? | 14% | -3% | -4%
COc1cc(OC)c2c(c1C(CCN1CCOCC1)c1ccc(N(C)C)cc1)OC(=O)CC2c1ccc(N(C)C)cc1 (configuration not stated) | -4% | 0 | ? | -14% | 16µM* | ?
COc1ccc(-n2c(-c3ccc(Br)cc3)c[n+]3c2CCCCC3)cc1 | -26% | -78* | 1.8µM* | ? | 1.8µM* | -10%
O=C(Nc1ccc2c(c1)OCCO2)C(=O)c1c[nH]c2ccccc12 | 7.3µM* | ? | ? | ? | 10µM* | -19%
CCOC(=O)CCC(=O)Nc1ccc(S(=O)(=O)N2CCCCC2)cc1 | 1% | 3 | -17% | 9% | 3% | 6%
CC(=O)c1ccc(S(=O)(=O)Nc2ccc(-c3cn4c(C)csc4n3)cc2)cc1 | / | / | 0% | / | 3% | /
CN1CCN(C(=O)CCN2C(=O)/C(=C\c3ccc(Cl)cc3Cl)SC2=S)CC1 | ? | -85* | 12µM* | ? | 15µM* | -3%
CCCCNc1nc2c(c(=O)n(C)c(=O)n2C)n1CCC | -17% | 10 | ? | 5% | ? | -6%
CCCCN(CC)CCNC(=O)c1cc2c(-c3ccccc3F)nn(C)c2s1 | ? | / | ? | ? | 16µM* | ?
CCCC(=O)NCc1cc(-c2nn(C)c(=O)c3ccccc23)ccc1C | 14% | -3 | -12% | 7% | -28% | 0%
Cc1c(C(=O)N2CCOCC2)oc2ccc(S(=O)(=O)N3CCCC3)cc12 | 4% | -24 | -29% | 2% | -4% | 3%
CCOC(=O)c1c(C)n(CC(O)c2ccccc2)c2ccc(O)cc12 (configuration not stated) | -20% | 20 | 18µM* | -22% | ? | 5%
COc1ccc(CCn2c(=N)c(C(=O)NCc3ccco3)cc3c(=O)n4ccccc4nc32)cc1OC | 0% | ? | 6.5µM* | -3% | 7.3µM* | -25%
N#Cc1ccccc1NC(=O)Nc1cccc(Cl)c1 | 3% | 0 | -21% | 6% | 11% | -1%
O=C1NC[C@H](Cc2ccccc2)N(C[C@H]2CCCN2C[C@H](Cc2ccccc2)N2C[C@H](Cc3ccccc3)N(CCc3ccccc3)C(=O)C2=O)C1=O | ? | -77* | 16µM* | ? | ? | ?
NC(=O)/C(N=Nc1ccccc1)=N/Nc1ccccc1 | 13% | 17 | ? | 3% | 18µM* | 10%
COc1ccc(CCNC(=O)Cc2c(C)c3cc4c(C)coc4c(C)c3oc2=O)cc1 | / | / | ? | / | -11% | /
CCCCOCCCNC(=O)C[C@@H]1C[C@@]2(C(=O)OCC)CCCC=C2N(CCc2ccc(OC)c(OC)c2)C1=O | 0% | -7 | ? | -8% | 21µM* | /
CCCCCCCCCCCCCC(=O)OCC(COP(=O)([O-])OCC[N+](C)(C)C)OC(=O)CCCCCCCCCCCCC (configuration not stated) | / | / | 0% | / | 5% | /
CCC(C)(C)n1nnnc1C(c1cc2cccc(C)c2[nH]c1=O)N1CCCC1 (configuration not stated) | -6% | -16 | -16% | 2% | ? | /
SMILES | HT1080-NT tox | IL-1B inflam inh | TDP1 cell noCPT | HT1080 IDH1KD tx | TDP1 cell CPT | uPA generation
Cc1ccc(C(=O)c2cn(Cc3c(F)cccc3Cl)c3nc(C)ccc3c2=O)cc1 | / | / | ? | / | -8% | /
O=C(NC1CCCC1)c1ccc2c(=O)n(Cc3ccccc3)c(SCc3cccc(F)c3)nc2c1 | / | / | ? | / | -27% | /
CCN(CC(=O)Nc1cc(Cl)ccc1C)C(=O)CCOc1ccccc1C | 0% | -25 | ? | 1% | ? | 2%
COc1ccccc1CN1CCC2(CC1)CCN(C(=O)c1csnn1)CC2 | / | / | -6% | / | -2% | /
CCN(CC)C(=O)c1ccc2nc([C@H]3C[C@H](O)[C@@H](CO)O3)[nH]c2c1 | -2% | 14 | -7% | 14% | -9% | /
CN(CCc1cn[nH]c1)Cc1nc(C(c2ccccc2)c2ccccc2)no1 | 0% | -3 | ? | 0% | ? | -1%
CCN(CC)CCCNC(=O)c1cc2c(-c3ccc(Cl)cc3)nn(C)c2s1 | 21µM* | -81* | 5.8µM* | 23µM* | 7.3µM* | ?
COC(=O)C[C@H]1C[C@H]2c3cc(NC(=O)C4CCC4)ccc3O[C@H]2[C@H](CO)O1 | -4% | -3 | -23% | 6% | -5% | /
C/C(=C\c1ccccc1F)C(=O)c1c(C)cc(C)[nH]c1=O | 0% | -68* | -17% | -2% | -24% | -1%
CCOc1ccc(-n2c(SCc3cc(=O)oc4cc(C)ccc34)nnc2-c2cccnc2)cc1 | 7% | -54* | ? | 14% | ? | -2%
C=CCN1C=CC(=O)CC1 | 2% | 21 | -2% | -1% | -14% | 3%
S=C(NCc1ccccc1)NC1CCCc2ccccc21 (configuration not stated) | -24% | -57* | ? | -7% | ? | -6%
Cc1ccc2cc(CCNC(=O)c3cccc([N+](=O)[O-])c3)c(=O)[nH]c2c1 | 10% | -13 | 21µM* | 0% | 21µM* | 3%
Cc1ccc2occ(C(c3nnnn3C3CCCC3)N3CCN(C(=O)c4ccco4)CC3)c(=O)c2c1 (configuration not stated) | -26% | -64* | ? | ? | 16µM* | -11%
O=C1NC(CCO)C(=O)NC1CCO (configuration not stated) | 18% | -3 | -4% | 13% | 22% | 0%
CN(C)c1ccc(C(=C2C=CC(=[N+](C)C)C=C2)c2ccccc2)cc1 | / | / | 0.6µM* | / | 0.84µM* | /
CCOC(=O)CSC1=C(C#N)C(c2ccccc2)C(C(C)=O)=C(C)N1 (configuration not stated) | 10% | ? | -10% | 3% | -25% | -3%
Cc1ccc(S(=O)(=O)N2CCN(c3nc(-n4cccn4)nc4ccccc34)CC2)cc1 | -27% | / | ? | -21% | ? | /

Screening data (PubChem BioAssay)
